A selection: hits, their analogues and other compounds. The true share with any hit is near 2.9%.
ADAM10 inh – inhibits human ADAM10; recombinant ADAM10, EDANS/DABCYL FRET peptide cleavage, 3 h; inhibition, % at 7 µM; 370,000 tested, 0.62% active; O14672;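 active means inhibition above a per-campaign cutoff equal to the mean of compounds falling between control-based bounds plus 3 SD, cut at about 20% in these data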;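 further: 0% = DMSO wells while the 100% control is not disclosed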
ADAM17 inh – inhibitors of human ADAM17; AID 720648; inhibition, % at 6.95 µM; 370,000 tested, 0.83% active; P78536; recombinant ADAM17, EDANS/DABCYL FRET peptide cleavage;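 active means inhibition above the mean of compounds lying between control limits plus 3 SD, set per campaign, cut at about 8.5% in these data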;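 further: 0% = DMSO-only wells as the low control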
PLC-beta3 inh – PLC-beta3 (human) inhibition, primary screen. Q01970. Purified PLC-beta3, fluorogenic substrate, fluorescence. inhibition, % at 12.2 µM. 370,000 tested, 0.18% active. AID 720704; in the data active means inhibition above about 11%;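 further: 0% = median of compound wells on plate and 100% = full blocker control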
proKLK7 act – activators of human kallikrein-7 zymogen; activation, % at 7 µM; 370,000 tested, 0.9% active; AID 652039; P49862; purified proKLK7, EDANS-DABCYL substrate fluorescence; 100% is mature enzyme control, 0% vehicle;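 active means activation above the mean of all tested compounds plus 3 SD, computed per campaign excluding outliers beyond control limits, cut at about 13% in these data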
Target sequence (P49862 whole entry, looked up): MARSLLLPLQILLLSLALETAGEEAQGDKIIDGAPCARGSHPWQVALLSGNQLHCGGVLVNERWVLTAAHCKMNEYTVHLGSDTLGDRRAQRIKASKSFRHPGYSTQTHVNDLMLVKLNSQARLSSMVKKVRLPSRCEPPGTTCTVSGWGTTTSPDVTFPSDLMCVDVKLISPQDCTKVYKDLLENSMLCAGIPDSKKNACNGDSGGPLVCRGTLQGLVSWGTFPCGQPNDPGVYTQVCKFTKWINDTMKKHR
PLC-gamma1 inh – blocks human PLC-gamma1 enzyme activity; P19174; purified PLC-gamma1, fluorogenic substrate, fluorescence; inhibition, % at 12.2 µM; 370,000 tested, 0.84% active; AID 720700
PLCgamma1 ctr – counter-screen for PLC-beta3 inhibitors: inhibitors of human PLC-gamma1. shares compounds with PLC-gamma1 inh. purified PLC-gamma1, fluorogenic substrate, fluorescence. inhibition, % at 12.3 µM. 3,300 tested, 3.1% active
PLCb3 confirm – confirmation of human PLC-beta3 inhibitors. shares compounds with PLC-gamma1 inh. purified PLC-beta3, fluorogenic substrate fluorescence. inhibition, % at 12.3 µM. 3,300 tested, 1% active; in the data active means inhibition above about 11%
The depositor's hits bear a star; · = no result shown. Unless noted, no stated cut-off is given here; in the data, active means inhibition above about 9.5%; inactive means the rest.

SMILES | ADAM10 inh | ADAM17 inh | PLC-beta3 inh | proKLK7 act | PLC-gamma1 inh | PLCgamma1 ctr | PLCb3 confirm
COc1ccc2c(c1)OC[C@H]1[C@H]2N2C(=O)c3cc(OC)c(OC)cc3NC(=O)[C@@]2(C)[C@H]1c1ccccc1 | -7.4 | -2.1 | -25.9 | -0.1 | -18.4 | · | ·
CC(CN1CCOCC1)OC(=O)c1cccc(Br)c1 (stereo not given) | 6.3 | 4.7 | 11.7* | 0.6 | 5.1 | -1.2 | 1.3
COC(=O)c1ccc(OCCOc2ccccc2)cc1 | 10.2 | 3.9 | 0.7 | -0.2 | 10.9* | -7.3 | -4.1
Cc1cccc(N=Nc2c(N)n[nH]c2-c2ccc(Cl)cc2)c1 | 10.1 | 7.3 | 9.6 | 0.1 | 11.2* | 8.0 | 5.5
CCC[C@H]1[C@@H](NC(=O)c2cccnc2)CC[C@@]23CCCN2C(=O)CCC[C@@H]13 | -6.5 | -6.0 | -2.9 | · | 2.8 | · | ·
COc1ccc(C)cc1NC(=O)Cc1csc(NC(=O)Nc2ccccc2OC)n1 | -2.7 | -1.7 | 0.0 | 1.0 | 2.0 | · | ·
COc1ccc(NC(=O)CCN2CCCCCC2)cc1 | 0.1 | -2.0 | -1.2 | -0.3 | 10.5* | -3.2 | -2.7
COC(=O)c1cccc(OCCCN2CCC(C(O)(c3ccccc3)c3ccccc3)CC2)c1 | -1.9 | -0.6 | 5.0 | -0.4 | 9.7* | -2.4 | -4.7
COC(=O)[C@H](CC1(c2cn(S(=O)(=O)CC[Si](C)(C)C)c3ccccc23)C(=O)Nc2ccccc21)NC(=O)OC(C)(C)C (stereo not given in full) | 15.6 | 7.8 | -26.7 | · | -19.9 | · | ·
O=C(CCc1nc2ccccc2s1)OCc1ccccc1 | 5.3 | 6.8 | 10.8* | -0.8 | 3.1 | -6.5 | -3.4
CCCCCCSc1ccc([C@H]2N[C@@](CC(C)C)(C(=O)OC)[C@H]3C(=O)N(CC)C(=O)[C@@H]23)cc1 | 0.3 | 4.4 | 6.3 | -0.8 | 15.5* | -1.4 | 0.6
CCn1c(=O)cc(OCC(=O)NCc2ccco2)c2ccccc21 | 2.9 | -2.1 | -4.8 | -0.5 | 12.2* | 5.6 | -1.4
CC(C)C[C@H]1COc2cccc(F)c2S(=O)(=O)N1Cc1cn(Cc2ccc(C(F)(F)F)cc2)nn1 | -0.4 | 0.9 | 2.2 | -0.4 | 0.7 | · | ·
Cc1cccc(N2CCN(S(=O)(=O)c3cc4c(cc3Cl)NC(=O)CO4)CC2)c1C | 16.5 | 3.3 | 1.1 | -0.7 | 10.4* | 1.6 | -2.7
Cc1cc(C(=O)N/N=C/c2ccc(O)c([N+](=O)[O-])c2)n[nH]1 | 10.0 | 3.6 | 4.7 | -0.2 | 10.4* | -1.3 | 4.8
COc1cc(OC)nc(Nc2nc(C(N)CCc3ccccc3)cs2)n1 (stereo not given) | 3.4 | 2.2 | 2.5 | 0.1 | 10.5* | -9.4 | -3.5
O=C(O)c1cc(-c2cccs2)nn1-c1cccc(Cl)c1 | -3.4 | -2.7 | -11.8 | -0.4 | -4.2 | · | ·
C[C@H](NC(=O)[C@@H]1CSC2c3ccccc3C(=O)N21)C(=O)NCCc1ccc(F)cc1 (stereo not given in full) | 5.7 | -1.4 | -11.2 | 0.3 | 12.4* | -8.5 | -7.2
Cc1cc[n+](-c2[nH]c(=O)sc2/C=N/N=C(\[O-])c2ccncc2)cc1 | 17.5 | 7.3 | 2.7 | 0.1 | 11.3* | 2.1 | 7.5
Cc1[nH][nH]c(=O)c1C=NCc1cccnc1 | 4.4 | 5.7 | 7.2 | 0.5 | 11.0* | 0.7 | 3.4
C#CCOc1ccc(Br)cc1C(c1c(C)[nH][nH]c1=O)c1c(C)[nH][nH]c1=O | 4.3 | 5.9 | -2.4 | -0.6 | 61.6* | -2.9 | -0.8
NNC(=O)c1ccc(Cn2cc(Cl)cn2)o1 | 8.5 | 2.4 | -8.2 | -0.4 | 2.2 | · | ·
COC(=O)[C@H]1C[C@@]2(N3CCCCC3)c3ccccc3N[C@H]2N1S(=O)(=O)c1ccc([N+](=O)[O-])cc1 | 6.6 | 0.1 | 3.8 | -0.5 | 4.2 | · | ·
CC(=O)NC[C@H]1O[C@@H](n2ccc(N)nc2=O)[C@H](O)[C@@H]1O | 2.9 | 4.8 | 8.9 | -0.2 | 10.0* | -3.8 | 1.1
COc1ccc(CCC(=O)N2CCN(S(=O)(=O)c3ccc(C)cc3)CC2)cc1 | -9.2 | -2.8 | -2.8 | -0.2 | 1.6 | · | ·
SMILES | ADAM10 inh | ADAM17 inh | PLC-beta3 inh | proKLK7 act | PLC-gamma1 inh | PLCgamma1 ctr | PLCb3 confirm
O=C(c1ccc(CS(=O)Cc2cccc(Cl)c2)o1)N1CCN(c2ccc(F)cc2)CC1 (stereo not given) | -0.5 | -0.4 | 0.8 | 0.4 | -3.4 | · | ·
CS(=O)(=O)Nc1ccccc1C(=O)NCCSc1ccc(Cl)cc1 | -106.5 | -52.3 | -40.1 | -4.4 | -26.5 | · | ·
O=C(O)CCSc1nnc(COc2ccc([N+](=O)[O-])cc2)n1-c1ccccc1 | 3.0 | 5.9 | -3.5 | -0.3 | 10.8* | -0.2 | 2.1
O=C1CN(C(=O)COC(=O)c2cccc(Br)c2)c2ccccc2N1 | -1.6 | -0.3 | -10.1 | -0.1 | 14.0* | -2.4 | -1.1
CCCCn1c(=O)cc(C)n(-c2ccccc2)c1=O | -0.7 | 5.2 | -4.3 | 0.1 | 4.4 | · | ·
O=C(c1ccc(Cl)cc1)N1CCCOC1 | 5.8 | 5.8 | 12.6* | -0.1 | 16.2* | 3.8 | 1.6
COc1ccc(C(=O)Nc2cccc([N+](=O)[O-])c2)cc1Br | 5.4 | 5.8 | 11.1* | 0.9 | 0.8 | 4.6 | -0.1
COc1ccccc1CNC(=O)NC1CCN(CC(=O)Nc2ccc3c(c2)OCCO3)CC1 | 2.2 | 0.9 | 2.6 | -0.5 | 4.1 | · | ·
CC(C)C(=O)OCCCN1CCC2(CCC(c3ccccc3)CC2)C1=O (stereo not given) | 1.1 | -1.2 | -0.9 | -0.1 | -1.3 | · | ·
COC[C@@H]1CCCN1c1ccc2c(c1)O[C@@H]1CCN(C1)S2(=O)=O | -6.3 | -4.1 | -1.6 | 0.7 | -3.6 | · | ·
COc1ccc(-n2c(COc3ccccc3)nnc2SCC(=O)Nc2ccc(OCc3ccccc3)cc2)cc1 | -13.1 | -5.3 | 0.2 | -0.6 | 9.6* | 4.6 | -9.3
Clc1ccc(SCCCCN2CCOCC2)cc1 | 6.8 | 5.2 | 8.9 | -0.1 | 13.6* | 0.3 | 2.1
CC1=NN(Cc2ccccc2)C(=O)C1 | 3.5 | 1.5 | 7.0 | -0.6 | 12.8* | -4.6 | -3.1
COC(=O)C1=C(C)N(Cc2ccc(C(F)(F)F)cc2)C(=NCc2ccccc2C(F)(F)F)NC1c1ccccc1 (stereo not given) | 1.4 | 0.5 | -2.1 | 1.0 | 0.2 | · | ·
O=[N+]([O-])c1ccccc1S(=O)(=O)N1CCc2ccccc2C1 | 8.0 | 2.5 | 12.4* | -0.7 | 1.9 | -6.0 | -2.4
O=C(O)c1ccccc1-c1noc(-c2ccccc2F)n1 | -9.0 | -2.5 | -2.8 | · | -1.9 | · | ·
CC(C)(C)N(Cc1cn(Cc2ccccc2)nn1)S(=O)(=O)c1ccc(N2CCCC2)cc1Br | 4.0 | 6.0 | -20.0 | -0.4 | -8.3 | · | ·
CN(C)CCCn1c(SCC(=O)Nc2nc(-c3cccc(Br)c3)cs2)nc2ccccc2c1=O | -6.0 | -4.3 | -7.7 | -0.5 | -1.4 | · | ·
CC1=NN(c2ccc(N)cc2)C(=O)C1 | -1.7 | -4.3 | -9.4 | 0.3 | -5.6 | · | ·

Assay outcomes: PubChem, The Scripps Research Institute Molecular Screening Center
